Source: PubChem BioAssay (National Center for Advancing Translational Sciences (NCATS))
An excerpt weighted towards active compounds, which were near 0.9% of everything screened.
A488 fluor – A488 region autofluorescence | compound autofluorescence, A488 spectral region, dye equivalency; Compound Type: qHTS ECL - MLSMR | hit rate 0.1% among 59,000 | max dye equivalency, M | AID 591
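Read-out: relative fluorescence at 480/540 nm, expressed as Alexa 488 dye-equivalent concentration from a six-point A488 standard included per plate. Conditions: 100 mM Tris, pH 8.0; 15 min incubation, room temperature.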
Rhodamine fluor – compound autofluorescence in rhodamine spectral region | max dye-equivalent concentration, M | hit rate 0.05% among 59,000 | Rhodamine-region fluorescence, 547/598 nm, Tris buffer; stronger effect = higher value; in the data active means max dye-equivalent concentration above about 11 nM; inconclusive means between about 1.1 nM and that limit
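Compounds in 100 mM Tris buffer, pH 8.0, were incubated 15 min at room temperature, then read at 547 nm excitation and 598 nm emission. Fluorescence was normalized against a per-plate six-point rhodamine standard curve as dye-equivalent concentration.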
Resorufin fluor – compounds fluorescent in resorufin spectral region; Compound fluorescence, resorufin region 547/598 nm, buffer; stronger effect = higher value; max dye-equivalent concentration, M; hit rate 0.04% among 59,000
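Read-out: intrinsic compound fluorescence at ex 547/em 598 nm after 15 min at RT in pH 8.0 Tris (100 mM). Values expressed as resorufin-equivalent concentration from per-plate standard series.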
A647 fluor – compound autofluorescence in A647 spectral region | Compound fluorescence, A647 channel (570/671 nm), Tris buffer | max dye-equivalent concentration, M | 59,000 tested, under 10 active | AID 592;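 further: values scaled relative to a standard on each plate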
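Tris 100 mM pH 8.0; cpd + A647 stds pin-transferred; 15 min RT; CCD imager, ex 570/em 671. Output = A647-equivalent conc. per cpd conc.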
Fluorescein fluor – compound autofluorescence in fluorescein spectral region. Compound autofluorescence, 480/540 nm, fluorescein-equivalent; stronger effect = higher value. max fluorescein-equivalent concentration, M. hit rate 0.91% among 59,000; in the data active means max fluorescein-equivalent concentration above about 10 nM; inconclusive means between about 1.1 nM and that limit
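Library compounds, added at multiple concentrations to pH 8.0 Tris buffer (100 mM), incubate 15 min at room temperature before CCD imaging at 480 nm excitation and 540 nm emission.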
TexasRed autofl – Texas Red region autofluorescence; hit rate 0.06% among 59,000; Compound fluorescence, Texas Red channel, 547/618 nm; stronger effect = higher value; AID 587; max dye-equivalent concentration, M; in the data active means max dye-equivalent concentration above about 10 nM; inconclusive means between about 1.1 nM and that limit
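Texas Red-region profiling: compounds in 100 mM Tris pH 8.0 were read at 547/618 nm after 15 min at room temperature. Intensities were normalized against a six-point Texas Red standard series to give dye-equivalent concentration.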
The depositor's hits bear a star; i = inactive; ? = inconclusive; ! = a repeat was not active. Unless noted, how the calls were made is not given here.

SMILES | A488 fluor | Rhodamine fluor | Resorufin fluor | A647 fluor | Fluorescein fluor | TexasRed autofl
CCCN(CCc1ccccc1)[C@H]1CCc2c(O)cccc2C1 | i | i | i | 1e-09 | i | i
CCN(CC)c1nc2ccccc2nc1C(C#N)C(=O)NCCCOC (stereo not given) | i | i | i | 6.7e-09 | ? | i
COc1ccc(OC)c(C2C3CN(C(C)C)CC=C3C(C#N)=C(N)C2(C#N)C#N)c1 (stereo not given) | i | i | i | 1e-09 | 3.2e-08M* | i
CN(C)Cc1ccccc1-c1nccc(NCc2cccs2)n1 | i | i | i | 1.5e-09 | 1.1e-08M* | i
CC(C)(C)OC(=O)N1CC=C2C(C#N)=C(N)C(C#N)(C#N)[C@H](c3cccnc3)[C@H]2C1 | i | i | i | 7.7e-08 | ? | i
CN1CCc2c(sc3c2C(=O)NC(c2cccs2)N3)C1 (stereo not given) | i | i | i | 3.3e-08 | 1.8e-08M* | ?
Cn1c2ccccc2c(=O)n2c(=O)c3ccccc3cc12 | ? | i | i | 3.6e-09 | 3.9e-08M* | i
c1ccc(Cn2nnc3c(NCCN4CCOCC4)ncnc32)cc1 | i | i | i | 1.8e-08 | i | i
CC(=O)c1ccc(N2C(=O)C3C(C2=O)C(C(=O)c2ccc(Cl)cc2)N2CCCC32)cc1 (stereo not given) | ? | i | i | 1e-09 | 1.3e-07M* | i
CC1CC=C2C(C#N)=C(N)C(C#N)(C#N)C(c3cccs3)C2C1 (stereo not given) | i | i | i | 2.4e-08 | 2.7e-08M* | i
CCN1CCc2c(sc3c2c(NCc2ccco2)nc2nnnn23)C1 | i | i | i | 1e-09 | 1.3e-08M* | i
CCN1CCN(c2nc3ccccc3nc2C(C#N)C(=O)OCc2ccccc2)CC1 (stereo not given) | i | i | i | 6.6e-09 | ? | i
CC1=C(C#N)C(c2ccoc2)C(C(=O)OCc2ccccc2)=C(N)S1 (stereo not given) | i | i | i | 7.1e-09 | i | i
CCNc1c2c3c(cccc3n(C)c1=O)C(=O)c1ccccc1-2 | 1.4e-07M* | 1.2e-08M* | ? | 4.2e-09 | 2.5e-06M* | ?
Cc1sccc1C1C(C#N)=C(N)SC(N)=C1C#N | i | i | i | 2.7e-08 | 1.2e-08M* | i
COc1ccc2[nH]cc(CCNc3ccnc(-c4ccccc4Cl)n3)c2c1 | i | i | i | 1e-09 | i | i
CCC1=C/C(=C/N(C)c2ccccc2)C(=O)S1 | i | i | i | 5.2e-08 | 1.5e-08M* | i
O=C1c2c(O)cc(O)cc2O[C@@H](c2ccc(O)c(O)c2)[C@H]1O | i | i | i | 2.6e-08 | ? | i
Cc1cccc(-c2c3c(=O)n(C)c(=O)n(C)c3c3cccnn23)c1 | i | i | i | 1e-09 | 1.1e-08M* | i
CC(=O)Nc1ccc(S(=O)(=O)Nc2nc3ccccc3nc2Sc2nncn2C)cc1 | i | i | i | 4.6e-09 | 1.4e-08M* | i
CCOC(=O)CSc1nnc(N)s1 | i | i | i | 2.3e-09 | ? | ?
CC[C@@H]1OC(=O)[C@@H](C)[C@H](O[C@@H]2C[C@@](C)(OC)[C@@H](O)[C@H](C)O2)[C@H](C)[C@H](O[C@@H]2O[C@@H](C)C[C@@H](N(C)C)[C@H]2O)[C@@](C)(O)C[C@H](C)C(=O)[C@@H](C)[C@H](O)[C@@]1(C)O | i | i | i | 1.9e-08 | ? | i
CCNc1ncc2nc(-c3ccc(F)cc3)c(=O)n(CCC#N)c2n1 | i | i | i | 3.8e-08 | ? | i
O=C(O)C1Sc2[nH]c(=O)sc2C2c3cc(Cl)ccc3OC(=O)C12 (stereo not given) | i | i | i | 1.7e-08 | i | i
O=c1c(-c2ccc(Cl)cc2)nc2cnc(N3CCOCC3)nc2n1C1CC1 | i | i | i | 1.2e-09 | 1e-08M* | i
SMILES | A488 fluor | Rhodamine fluor | Resorufin fluor | A647 fluor | Fluorescein fluor | TexasRed autofl
COC(=O)[C@@H](NC(=O)c1cc(-c2ccccc2)nc2ccccc12)c1ccccc1 | i | i | i | 9.2e-09 | i | i
CC(=O)c1c(C)[nH]c(C(=O)CSc2nc3ccccc3c(=O)n2CCCN2CCOCC2)c1C | i | i | i | 7.8e-09 | ? | ?
CC(=O)OC(C)(C)N=Nc1ccc(Br)cc1 | i | i | i | 2.1e-08 | i | i
COc1ccccc1/C=c1\sc2nc(-c3ccncc3)nn2c1=O | i | i | i | 1e-09 | 1.5e-08M* | i
CCOC(=O)N1CCN(c2nc3ccccc3nc2C(C#N)C(=O)NCCc2ccccc2)CC1 (stereo not given) | i | i | i | 1e-09 | 1.1e-08M* | i
Cc1ccc(C2C(C#N)=C(N)SC(N)=C2C#N)c(C)c1 | i | i | i | 1.9e-08 | 1e-08M* | i
COC(=O)N1CCC2(CC1)CCN(c1cccc(-c3ccccc3)c1)CC2 | i | i | i | 4.9e-09 | i | ?
Cc1ccc(C[C@H](Cc2nc3ccccc3[nH]2)c2nc3ccccc3[nH]2)cc1 | i | i | i | 4.2e-09 | i | i
Nc1ccn([C@@H]2O[C@@H](CO)[C@@H](O)[C@H]2O)c(=O)n1 | i | i | i | 1e-08 | ? | i
CC1(C)CC(=O)C2=C(C1)N1CCCCC1CC2=O (stereo not given) | i | i | i | 3.2e-08 | 1.5e-08M* | i
CCCCOc1ccc(C2C3CN(C(=O)OCC)CC=C3C(C#N)=C(N)C2(C#N)C#N)cc1OC (stereo not given) | i | i | i | 1.2e-09 | ? | i
O=C(SCc1cccc2ccccc12)c1ccc(Cl)cc1 | i | i | i | 1e-09 | i | i
O=C1C2CC=C(Cl)CC2C(=O)N1CNc1ccccn1 (stereo not given) | i | i | i | 3.8e-09 | i | i
CCOC(=O)Nc1ccc(NCc2ccc(F)cc2)nc1N | i | i | i | 3.1e-08 | 1.6e-08M* | i
CC1=C(C#N)C(=O)OC(C)(C)C1 | ? | i | i | 1e-09 | 5e-08M* | i
COc1cc(Cn2c(N)c(C#N)c3nc4ccccc4nc32)cc(OC)c1 | i | i | i | 4.5e-08 | ? | i
O=C(O)CCc1c2ccc(=O)c(O)c-2oc2c(O)c(O)ccc12 | i | i | i | 1e-09 | 1.1e-08M* | i
Cc1c(Nc2nc3ccccc3nc2NS(=O)(=O)c2ccccc2)c(=O)n(-c2ccccc2)n1C | i | i | i | 1e-09 | i | i
